Calls of active or inactive are those of the source.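 The calls were made as follows: active = viability loss from added drug above about 55%, and viability with drug at most 40%, in both replicates (limit read from the data, passing the limit was not always enough); inconclusive = both conditions met in only one replicate; inactive = neither replicate meets both conditions.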
Assay: MRP1 drug-resistance reversers in H69AR cells – cell-based, doxorubicin co-treatment, pilot screen (AID 601)
Details: H69AR cells + 2 uM doxorubicin, CellTiter-Glo, 72 h; at 10 µM; stronger effect = higher value
With `CC1(C)NC(=O)N(CN2C(=O)NC(C)(C)C2=O)C1=O` the differential viability (reversal) was 11.1% (inactive). With `Cc1ccccc1NC(=O)C1CCC(C)(C(=O)O)C1(C)C` (stereo unspecified) the differential viability (reversal) was 0.94% (inactive). In the case of `CC(C)[C@H](NC(=O)OC(C)(C)C)c1nnc(S(=O)(=O)Cc2c(F)cccc2Cl)o1`, the differential viability (reversal) is reported as 0.065% (inactive). In the case of `CSC1CCCCC1(O)CSc1nc2c(cc1C#N)CCCC2` (stereo unspecified), the differential viability (reversal) is reported as -2.66% (inactive). In the case of `Cc1cccc(NC(=O)CCn2ccnc2C)c1`, the differential viability (reversal) is reported as 3.98% (inactive). For `CCCSc1nnc(-c2ccccc2NC(=O)CC)c(=O)[nH]1`, the differential viability (reversal) was 14.4% (inactive). In the case of `Cc1ccc(S(=O)(=O)N2CCCC2C(=O)OCc2ccco2)cc1` (stereo unspecified), the differential viability (reversal) is reported as 0.425% (inactive). For `Cc1ccc(C2C(C#N)=C(N)Oc3cc4c(cc32)OCO4)cc1` (stereo unspecified), the differential viability (reversal) was -44.2% (inactive). With `CCNc1oc(COc2ccccc2F)nc1C#N` the differential viability (reversal) was 22.9% (inactive). With `CC(C)Cc1nnc(NC(=O)CCC(=O)N2CCOCC2)s1` the differential viability (reversal) was 0.305% (inactive). In the case of `Cc1cccc(OCC(=O)Nc2ccccc2N2CCN(C(=O)C(C)C)CC2)c1C`, the differential viability (reversal) is reported as 2.79% (inactive). For `CC1(C)NC(=O)N(CCOc2cccc(Cl)c2Cl)C1=O`, the differential viability (reversal) was 14.6% (inactive). For `Cn1c(=O)[nH]c(=O)c2c1nc(NC1CCCCC1)n2CC(=O)NC1CCCCC1`, the differential viability (reversal) was 14.6% (inactive). With `COc1ccc(Nc2ncc3c(n2)CC(c2ccc(OC)cc2)CC3=O)cc1` (stereo unspecified) the differential viability (reversal) was 3.81% (inactive). In the case of `COc1ccc(OC)c(Nc2ncnc3c2cnn3-c2ccccc2)c1`, the differential viability (reversal) is reported as 1.97% (inactive). In the case of `O=C(c1ccc(-c2ccccc2)cc1)N1CCC(C(=O)N2CCCC2)CC1`, the differential viability (reversal) is reported as 12.4% (inactive).

— PubChem BioAssay
